Inconclusive results are not listed. Active and inactive are the calls of the source. The call rests on the fitted dose curve; in most records, active means well fitted inhibition curve with a large enough effect; inconclusive means small, poorly fitted or top-dose-only effect; inactive means no such curve, though single readings can be large or run the other way.

This test concerns the target Endonuclease 4 (Escherichia coli (strain K12)) (UniProt P0A6C1). Briefly: Counterscreen for APE1 Inhibitors: qHTS Validation Assay for Inhibitors of Endonuclease IV (AID 1708). As to conditions: E. coli endonuclease IV, DNA cleavage fluorescence; series mostly up to 57.1 µM; activity change, negative = inhibition: at the top concentration. From the text:
Assay Provider: David M. Wilson, III, National Institute on Aging, NIH
Screening Center PI: Austin, C.P.
Screening Center: NIH Chemical Genomics Center [NCGC]
Escherichia coli endonuclease IV (Endo IV) is the key member of the AP endonuclease superfamily that catalyzes the cleavage of damaged DNA backbone immediately 5' of an AP site. E. coli EndoIV has the same functional activities as human APE1 but has no sequence or structural homology to the human protein. Herein, we utilize E. coli EndoIV to counter screen compound libraries as part of a high-throughput campaign for APE1 inhibitor identification. A concentration-response screen of the LOPAC1280 collection was performed under experimental conditions identical to those used in the APE1 screen.
Inhibition of APE1 activity was screened by utilizing double-stranded short substrate containing tetrahydrofuran (THF) abasic site labeled with rhodamine-type fluorophore (TAMRA) at the 5'-end and with non-fluorescent Black Hole Quencher-2 (BHQ-2) at the opposing 3'-end. An increase in the fluorescence intensity due to incision of the abasic site by APE1 was used to measure the enzyme activity.
Buffer: 50 mM Tris-HCl (pH 7.5) containing 50mM NaCl, 2 mM MgCl2, 1 mM DTT and 0.01% Tween-20.
Buffer in columns 3 and 4 as negative control (no enzyme).
Substrate: 50 nM final concentration of TAMRA/BHQ-2 substrate dispensed throughout the plate.
Enzyme: 2 nM E. coli EndoIV final concentration in columns 1, 2, 5-48. Column 1 is neutral (100% activity).
Control: Pintool transfer of control inhibitor NSC-13755 to column 2 of all assay plates. Two-fold, 16 pt dilution in duplicate to produce final concentrations in the 5.75 uM - 0.175 nM range.
Three uL of enzyme were dispensed to 1536-well Greiner black solid bottom plates. Compounds (23 nL) were transferred via Kalypsys pintool. The plates were incubated for 15 min at room temperature, and then 1 uL of substrate solution was added to start the reaction. The plates were immediately transferred into ViewLux High-throughput CCD imager (Perkin-Elmer) in order to measure the reaction progress in kinetic mode (three reads every 60 seconds) using 525 nm excitation and 598 nm emission fluorescence protocol. The fluorescence intensity difference between the third and the first time points was used to compute reaction progress.
In general terms: Counterscreens check selectivity or assay interference.
For the compound `CN1C(=O)CCC1c1cccnc1` (stereo not given), the “activity change, negative = inhibition” value was -4.02% (inactive).

For `CN=C(N)NCCCC(N)C(=O)O` (stereo not given), the “activity change, negative = inhibition” value is -8.51% (inactive).

As for `OC[C@H]1O[C@@H](n2cnc3c(Nc4ccccc4)ncnc32)[C@H](O)[C@H]1O`, the “activity change, negative = inhibition” value was -4.74% (inactive).

On to `CCCC(=O)NCCc1c2n(c3ccc(OC)cc13)Cc1ccccc1-2`, for which the “activity change, negative = inhibition” value is -1.2% (inactive).

In the case of `CC(=O)NCCc1ccc(O)c(O)c1`, the “activity change, negative = inhibition” value is 64.3% (inactive).

As for `NC(=NCCC[C@H](N)C(=O)O)NO`, the “activity change, negative = inhibition” value was -4.02% (inactive).

Regarding `CSc1nc(N)c2ncn([C@@H]3O[C@H](COP(=O)(O)OP(=O)(O)OP(=O)(O)O)[C@H](O)[C@H]3O)c2n1`, the “activity change, negative = inhibition” value was -14.2% (inactive).

Take `NCCC(=O)NCCc1cnc[nH]1`: the “activity change, negative = inhibition” value was -8.76% (inactive).

Take `CNc1ncnc2c1ncn2[C@@H]1O[C@H](CO)[C@H](O)[C@H]1O`: the “activity change, negative = inhibition” value was -11.1% (inactive).

As to `NC(=S)c1ccc[n+]([C@@H]2O[C@@H](COP(=O)([O-])OP(=O)(O)OC[C@H]3O[C@@H](n4cnc5c(N)ncnc54)[C@H](OP(=O)(O)O)[C@H]3O)C(O)C2O)c1` (stereo not given in full), the “activity change, negative = inhibition” value was 28.4% (inactive).

As for `CN(CCOc1ccc(C[C@H](Nc2ccccc2C(=O)c2ccccc2)C(=O)O)cc1)c1ccccn1`, the “activity change, negative = inhibition” value is -13.7% (inactive).

Consider `Cc1cn([C@H]2C[C@@H](N=[N+]=[N-])[C@@H](CO)O2)c(=O)[nH]c1=O`, for which the “activity change, negative = inhibition” value was -4.74% (inactive).

For `CCSC(N)=Nc1ccc(C(F)(F)F)cc1`, the “activity change, negative = inhibition” value was -14.6% (inactive).

On to `COc1cc2c(cc1OC)C(c1ccccc1)CN(C)CC2` (stereo not given), for which the “activity change, negative = inhibition” value was -8.35% (inactive).

With `N=C(N)SCCc1cccc(CCSC(=N)N)c1`, the “activity change, negative = inhibition” value was -2.01% (inactive).

As for `CNC(=O)[C@H]1O[C@@H](n2cnc3c(NCc4cccc(I)c4)ncnc32)[C@H](O)[C@H]1O`, the “activity change, negative = inhibition” value is -5.86% (inactive).

Turning to `CC(N)=NCCCC(N)C(=O)O` (stereo not given), the “activity change, negative = inhibition” value is -6.99% (inactive).

Regarding `O=C(Cc1ccc(Cl)c(Cl)c1)OCCN1CCCC1`, the “activity change, negative = inhibition” value was -10.1% (inactive).

With `O=C(O)CC[C@H](NC(=O)c1ccccc1C(=O)O)C(=O)O`, the “activity change, negative = inhibition” value is -10.6% (inactive).

Regarding `CCCCCCCCCCCCCCC/C=C/[C@@H](O)[C@H](NC(=O)CCCCCCCCCCCCC)OC` (tested in a mixture with another compound), the “activity change, negative = inhibition” value is -11% (inactive).

As for `N=C1Sc2ccccc2C2=NCCCN12`, the “activity change, negative = inhibition” value was -6.02% (inactive).

For `CC(C)C1NC(=O)[C@H](CCCCN)NC(=O)[C@@H](Cc2c[nH]c3ccccc23)NC(=O)[C@H](Cc2ccc(O)cc2)NC(=O)[C@H](C)N(C)C(=O)[C@H](Cc2ccccc2)NC1=O` (stereo not given in full), the “activity change, negative = inhibition” value is -5.7% (inactive).

Turning to `C[C@H]1CC2[C@@H]3CCC4=CC(=O)C=C[C@]4(C)[C@@]3(Cl)[C@@H](O)C[C@]2(C)[C@@]1(O)C(=O)CO` (stereo not given in full), the “activity change, negative = inhibition” value was 12.9% (inactive).

Turning to `NCC1OC(O[C@@H]2[C@H](O)[C@@H](OC3C(O)C(N)CC(N)C3OC3OC(CO)C(O)C(O)C3N)O[C@@H]2CO)C(N)C(O)C1O` (stereo not given in full), the “activity change, negative = inhibition” value is -5.62% (inactive).

`OC[C@H]1O[C@@H](n2cnc3c(NC4CCCC4)ncnc32)[C@H](O)[C@H]1O`: the “activity change, negative = inhibition” value was -6.83% (inactive).

`COc1ccc(CCNC[C@@H](O)c2ccc(O)cc2)cc1OC`: the “activity change, negative = inhibition” value is -2.97% (inactive).

Consider `NC(=S)NCCCC(N)C(=O)O` (stereo not given), for which the “activity change, negative = inhibition” value was -0.803% (inactive).

Regarding `CNCC[C@@H](Oc1ccc(C(F)(F)F)cc1)c1ccccc1`, the “activity change, negative = inhibition” value is -7.55% (inactive).

As for `C[C@H](Cc1ccccc1)Nc1ncnc2c1ncn2[C@@H]1O[C@H](CO)[C@H](O)[C@H]1O`, the “activity change, negative = inhibition” value was 7.39% (inactive).

As to `CC(=O)O[C@H]1C[C@@H]2CCC3C(CC[C@@]4(C)[C@H]3C[C@H]([N+]3(C)CCCCC3)[C@@H]4OC(C)=O)[C@@]2(C)C[C@@H]1[N+]1(C)CCCCC1` (stereo not given in full), the “activity change, negative = inhibition” value was -5.06% (inactive).

Take `COc1c2c(nc3ccccc13)OC(C(C)(O)CO)C2` (stereo not given): the “activity change, negative = inhibition” value is -4.5% (inactive).

Regarding `NCCCCNS(=O)(=O)c1cccc2c(Cl)cccc12`, the “activity change, negative = inhibition” value was -4.34% (inactive).

Take `Nc1ncnc2c1ncn2[C@@H]1O[C@H](CO)[C@H](O)[C@H]1O`: the “activity change, negative = inhibition” value was -7.39% (inactive).

`O=[N+]([O-])c1ccc(CSc2ncnc3c2ncn3[C@@H]2O[C@H](CO)[C@H](O)[C@H]2O)cc1`: the “activity change, negative = inhibition” value is -8.43% (inactive).

In the case of `C[C@H]1CC2[C@@H]3CCC4=CC(=O)C=C[C@]4(C)[C@@]3(F)[C@@H](O)C[C@]2(C)[C@@]1(O)C(=O)CO` (stereo not given in full), the “activity change, negative = inhibition” value is 1.2% (inactive).

For `COc1ccc2c(c1)c(CC(=O)O)c(C)n2Cc1ccc(F)cc1`, the “activity change, negative = inhibition” value was -6.91% (inactive).

As to `Nc1nc2c(nc(Br)n2C2O[C@H]3COP(=O)(O)O[C@@H]3C2O)c(=O)[nH]1` (stereo not given in full), the “activity change, negative = inhibition” value was -9.72% (inactive).

As to `NCCNC(=O)c1ccc(Cl)cc1`, the “activity change, negative = inhibition” value was -5.14% (inactive).

`OC[C@H]1O[C@@H](n2cnc3c(NCCc4ccccc4)ncnc32)[C@H](O)[C@H]1O`: the “activity change, negative = inhibition” value is -8.11% (inactive).

For the compound `N[C@H](Cc1ccc(O)c(O)c1)C(=O)O`, the “activity change, negative = inhibition” value was 12.4% (inactive).
